Among the data in PubChem BioAssay are growth inhibition, inhibition and outcome values, retold here.

A number with no mark means an inactive call. For some of these results: Entries with a potency or affinity are not part of this list. Calls of active or inactive are those of the source. Unless noted, how the calls were made is not given here.

The nature of assay [1]: antimalarial activity against Dd2 strain (AID 2302;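 active means growth inhibition above 50% at the single 2 µM test dose, taken to imply half-maximal potency below 2 µM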;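 further: 0% = DMSO untreated growth and 100% = chloroquine plus artemisinin killed control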). Particulars: P. falciparum Dd2 in RBCs, LDH growth readout, 72 h; at 2 µM; hits give high values.
Assay [2] in a line: human hepatoma cell viability loss – ATP luminescence, cytotoxicity control for P. falciparum antimalarial project, primary screen (AID 2303;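 active means inhibition above 50%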;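 further: 0% = DMSO wells and 100% = digitonin-killed cells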). To be noted: HepG2 viability, 24-48 h, at 10 µM, hits give high values.
Assay [3] has as its target L-lactate dehydrogenase (Plasmodium falciparum (isolate CDC / Honduras)) (UniProt Q27743). In words: PfLDH activity inhibition – cell lysate, 3D7 strain, counter-screen for P. falciparum growth inhibition project (AID 2304).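 Further: 0% = vehicle and 100% = reference inhibitor.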 To be noted: P. falciparum 3D7 crude extract, LDH APAD/NBT absorbance; at 2 µM; hits give high values. Background: Counterscreens check selectivity or assay interference.

Assay [4] in a line: inhibition of 3D7 malaria parasite growth – strain 3D7 (AID 2306).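 Further: 0% = DMSO wells and 100% = chloroquine plus artemisinin control wells.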 Particulars: P. falciparum 3D7 erythrocytic growth, LDH absorbance, 72 h; at 2 µM; hits give high values.
The target of assay [5] is Calcium-dependent protein kinase 1 (Plasmodium falciparum (isolate 3D7)) (UniProt P62344). In words: PfCDPK1 kinase inhibitors, biochemical, TCAMS library (AID 1159585; cut-off not given, nearly all actives have IC50 up to about 0.98 µM;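 further: inhibitors leave more ATP so luminescence rises with inhibition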). To be noted: recombinant PfCDPK1, Kinase-Glo ATP depletion luminescence. Background: In Kinase-Glo more light means more ATP remaining.
The target in assay [6] is Plasmodium falciparum protein kinase 6 (PK6, PF3D7_1337100) (UniProt Q8IDW1). The assay is described as follows: PfPK6 kinase inhibitors, biochemical, TCAMS library (AID 1159586). To be noted: recombinant PfPK6, Kinase-Glo ATP depletion luminescence.
Assay [7] deals with Protein kinase 7 (PK7), Plasmodium falciparum 3D7 (PF3D7_0213400) (UniProt Q7YTF7). In words: inhibition of Plasmodium PK7 catalytic activity – biochemical, TCAMS antimalarial set, Kinase-Glo luminescence (AID 1159587). Particulars: recombinant PfPK7, Kinase-Glo ATP depletion luminescence.
In assay [8] the target is Calcium-dependent protein kinase 4 (Plasmodium falciparum (isolate 3D7)) (UniProt Q8IBS5). The assay is described as follows: PfCDPK4 kinase inhibitors, biochemical, TCAMS library (AID 1159588; cut-off not given, nearly all actives have IC50 up to about 0.91 µM). Particulars: recombinant PfCDPK4, Kinase-Glo ATP depletion luminescence.
Sequence of Calcium-dependent protein kinase 4 (Plasmodium falciparum (isolate 3D7)) (Q8IBS5 whole entry, looked up): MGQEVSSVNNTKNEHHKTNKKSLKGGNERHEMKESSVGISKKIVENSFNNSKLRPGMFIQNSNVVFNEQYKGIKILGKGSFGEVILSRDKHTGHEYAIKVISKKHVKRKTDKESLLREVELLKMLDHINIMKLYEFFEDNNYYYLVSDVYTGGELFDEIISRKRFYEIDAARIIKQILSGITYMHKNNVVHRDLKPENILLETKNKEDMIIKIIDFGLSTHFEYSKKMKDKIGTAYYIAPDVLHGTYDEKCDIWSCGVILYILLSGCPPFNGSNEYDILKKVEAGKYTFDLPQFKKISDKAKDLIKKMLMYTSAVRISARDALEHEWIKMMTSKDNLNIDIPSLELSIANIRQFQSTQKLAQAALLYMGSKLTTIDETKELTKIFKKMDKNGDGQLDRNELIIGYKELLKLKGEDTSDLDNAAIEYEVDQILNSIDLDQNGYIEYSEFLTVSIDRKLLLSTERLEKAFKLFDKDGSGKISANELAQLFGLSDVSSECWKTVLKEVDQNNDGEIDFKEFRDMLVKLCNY

Sequence of Plasmodium falciparum protein kinase 6 (PK6, PF3D7_1337100) (Q8IDW1 1-305): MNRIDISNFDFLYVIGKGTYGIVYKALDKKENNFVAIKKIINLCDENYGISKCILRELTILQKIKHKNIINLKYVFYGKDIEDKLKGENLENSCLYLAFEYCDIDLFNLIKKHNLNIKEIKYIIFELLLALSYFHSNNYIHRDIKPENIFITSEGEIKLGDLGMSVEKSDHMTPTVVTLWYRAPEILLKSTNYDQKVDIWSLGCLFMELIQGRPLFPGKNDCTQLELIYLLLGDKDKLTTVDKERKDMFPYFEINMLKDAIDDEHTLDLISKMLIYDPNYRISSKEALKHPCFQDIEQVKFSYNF
Sequence of Protein kinase 7 (PK7), Plasmodium falciparum 3D7 (PF3D7_0213400) (Q7YTF7 1-343): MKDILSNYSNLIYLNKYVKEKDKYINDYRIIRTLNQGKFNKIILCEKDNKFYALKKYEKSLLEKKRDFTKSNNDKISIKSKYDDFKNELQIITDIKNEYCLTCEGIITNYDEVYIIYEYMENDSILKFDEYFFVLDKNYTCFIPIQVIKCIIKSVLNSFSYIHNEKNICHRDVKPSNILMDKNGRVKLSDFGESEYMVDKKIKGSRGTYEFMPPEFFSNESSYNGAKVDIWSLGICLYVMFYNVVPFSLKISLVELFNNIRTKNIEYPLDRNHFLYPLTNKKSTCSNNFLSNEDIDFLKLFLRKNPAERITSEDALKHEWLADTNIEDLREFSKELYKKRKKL
Sequence of L-lactate dehydrogenase (Plasmodium falciparum (isolate CDC / Honduras)) (Q27743 whole entry, looked up): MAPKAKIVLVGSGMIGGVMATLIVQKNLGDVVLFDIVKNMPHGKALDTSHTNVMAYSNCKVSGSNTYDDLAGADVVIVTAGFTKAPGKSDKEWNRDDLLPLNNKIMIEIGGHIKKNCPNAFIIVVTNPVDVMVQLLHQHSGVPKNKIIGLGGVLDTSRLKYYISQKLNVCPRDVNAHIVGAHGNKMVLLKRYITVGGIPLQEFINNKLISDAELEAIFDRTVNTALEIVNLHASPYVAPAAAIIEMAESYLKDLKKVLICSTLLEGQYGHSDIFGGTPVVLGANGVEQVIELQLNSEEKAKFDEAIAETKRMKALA
Sequence of Calcium-dependent protein kinase 1 (Plasmodium falciparum (isolate 3D7)) (P62344 whole entry, looked up): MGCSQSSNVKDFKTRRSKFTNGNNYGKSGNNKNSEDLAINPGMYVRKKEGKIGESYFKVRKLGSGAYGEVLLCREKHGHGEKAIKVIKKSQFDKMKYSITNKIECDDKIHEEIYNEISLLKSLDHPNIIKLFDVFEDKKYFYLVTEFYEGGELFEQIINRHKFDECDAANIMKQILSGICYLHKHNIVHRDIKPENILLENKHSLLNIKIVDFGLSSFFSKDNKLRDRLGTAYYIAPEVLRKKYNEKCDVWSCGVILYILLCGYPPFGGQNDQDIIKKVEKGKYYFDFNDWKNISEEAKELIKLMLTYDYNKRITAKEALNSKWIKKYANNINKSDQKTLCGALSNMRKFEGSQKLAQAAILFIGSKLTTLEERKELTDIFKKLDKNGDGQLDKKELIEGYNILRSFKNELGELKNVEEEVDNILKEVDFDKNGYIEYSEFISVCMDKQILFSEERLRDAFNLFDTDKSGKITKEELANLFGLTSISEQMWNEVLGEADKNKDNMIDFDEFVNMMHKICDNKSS

The inhibition is the drop in the measured response relative to a control, in per cent. With `Cc1cc(NC2CCN(CC3CCCCC3)C2)nc(Nc2ccc(Cl)cc2)n1` (stereo not given), the figures for the growth inhibition in assay [1] and in assay [4] were 83% (active) and 98% (active), respectively. Besides, the inhibition in assay [2] is 26%; in assay [3], -2%. Also, the result in assay [5], in assay [6], in assay [7] and in assay [8] was inactive.

Consider `COc1ccc2nc(Nc3nc4ccncc4[nH]3)sc2c1`, for which the figures for the growth inhibition in assay [1] and in assay [4] were 26% and 88% (active), respectively. In addition, the results for the inhibition in assay [2] and in assay [3] were 8% and 0%, respectively. Further, the result in assay [5], in assay [6], in assay [7] and in assay [8] was inactive.

Turning to `CCc1cn2c3c(cc(C(=O)N[C@@H](Cc4ccccc4)[C@H](O)CNC4CCOCC4)cc13)N(CC(F)(F)F)S(=O)(=O)CC2`, the growth inhibition in assay [1] and in assay [4] was 98% (active) in each case. In addition, the inhibition in assay [2] is 4%; in assay [3] it was -2%. In addition, the outcome in assay [5], in assay [6], in assay [7] and in assay [8] was inactive.

As for `CCc1ccc(-c2nc3cc(NC(=O)c4cc([N+](=O)[O-])cc([N+](=O)[O-])c4)ccc3o2)cc1`, the values for the growth inhibition in assay [1] and in assay [4] were 12% and 93% (active), respectively. Besides, the inhibition in assay [2] was 12%; in assay [3], 2%. For the same compound, the result in assay [5], in assay [6], in assay [7] and in assay [8] was inactive.

On to `Cc1ccccc1C1CCN(C2CCC(NC(=O)c3ccc4c(c3)-c3nocc3C(C)O4)CC2)CC1` (stereo not given), for which the growth inhibition in assay [1] is 37%; in assay [4], 88% (active). Also, the inhibition is 68% (active) in assay [2] and 4% in assay [3]. Also, the result in assay [5], in assay [6], in assay [7] and in assay [8] was inactive.

Consider `COc1cc(CNC[C@@H](O)[C@H](Cc2ccccc2)NC(=O)c2cc(OC(C)C)cc(N3CCCS3(=O)=O)c2)cc(OC)c1`, for which the figures for the growth inhibition in assay [1] and in assay [4] were 72% (active) and 97% (active), respectively. The inhibition was -1% in assay [2] and 0% in assay [3]. The result in assay [5], in assay [6], in assay [7] and in assay [8] was inactive.

For `COc1ccc2nccc(N3CCC(O)(CCNCc4ccc5c(n4)NC(=O)CS5)CC3)c2n1`, the growth inhibition was 21% in assay [1] and 99% (active) in assay [4]. The inhibition in assay [2] is 10%; in assay [3], 0%. The result in assay [5], in assay [6], in assay [7] and in assay [8] was inactive.

In the case of `Cc1cccc2[nH]c(-c3ccc(-c4cccc(CNCCCNS(C)(=O)=O)c4)s3)nc12`, the growth inhibition is 19% in assay [1] and 99% (active) in assay [4]. In addition, the results for the inhibition in assay [2] and in assay [3] were 20% and 2%, respectively. Also, the result in assay [5], in assay [6], in assay [7] and in assay [8] was inactive.

`CNC(=O)c1ccc2nc(C3CC3)n(CC3CCN(S(=O)(=O)c4cccc(Cl)c4)CC3)c2c1`: the growth inhibition in assay [1] and in assay [4] was 100% (active) in each case. Moreover, the inhibition in assay [2] is -6%; in assay [3], 3%. In addition, the result in assay [5], in assay [6], in assay [7] and in assay [8] was inactive.

As for `O=C(N[C@H]1CCN(CCc2ccc(O[C@H]3CCNC3)c(Br)c2)C1)c1ccc(Cl)c(Cl)c1`, the figures for the growth inhibition in assay [1] and in assay [4] were 0% and 100% (active), respectively. The inhibition in assay [2] was 28%; in assay [3], -4%. Moreover, the outcome in assay [5], in assay [6], in assay [7] and in assay [8] was inactive.

Take `Cc1nnsc1C(=O)Nc1cccc(-c2ccc(-c3nc4c(C)cccc4[nH]3)s2)c1`: the values for the growth inhibition in assay [1] and in assay [4] were 44% and 100% (active), respectively. Further, the inhibition in assay [2] is 46%; in assay [3] it was 4%. For the same compound, the outcome in assay [5], in assay [6], in assay [7] and in assay [8] was inactive.

For `O=C(Cn1c2ccccc2c(=O)c2ccc(Cl)cc21)Nc1ccc(C(F)(F)F)cc1`, the values for the growth inhibition in assay [1] and in assay [4] were 100% (active) and 99% (active), respectively. For the same compound, the inhibition in assay [2] was 30%; in assay [3], -3%. The result in assay [5], in assay [6], in assay [7] and in assay [8] was inactive.

For the compound `CC1CCN(CC[C@H]2CCCN2S(=O)(=O)c2cccc(NC(=O)c3cc4ccccc4s3)c2)CC1`, the growth inhibition in assay [1] is 41%; in assay [4] it was 97% (active). In addition, the inhibition was 28% in assay [2] and 2% in assay [3]. Besides, the result in assay [5], in assay [6], in assay [7] and in assay [8] was inactive.

Take `Cc1ccc(C(=O)Nc2ccc(C)c(OC3CCN(CCC(C)C)C3)c2)cc1` (stereo not given): the growth inhibition was 53% (active) in assay [1] and 99% (active) in assay [4]. In addition, the inhibition was 6% in assay [2] and -13% in assay [3]. Further, the outcome in assay [5], in assay [6], in assay [7] and in assay [8] was inactive.

For the compound `Cc1nc2ccccc2n1C1C[C@H]2CC[C@@H](C1)N2CCCC1(c2ccccc2)CCN(C(=O)OCc2ccccc2)CC1` (stereo not given in full), the growth inhibition in assay [1] was 29%; in assay [4], 90% (active). Moreover, the values for the inhibition in assay [2] and in assay [3] were 46% and -4%, respectively. For the same compound, the outcome in assay [5], in assay [6], in assay [7] and in assay [8] was inactive.

On to `O=C(/C=C/c1ccc(Cl)c(Cl)c1)NC1CCN(Cc2cccc(O)c2)CC1`, for which the figures for the growth inhibition in assay [1] and in assay [4] were -1% and 94% (active), respectively. Moreover, the inhibition in assay [2] was -3%; in assay [3], -1%. For the same compound, the result in assay [5], in assay [6], in assay [7] and in assay [8] was inactive.

For the compound `Fc1ccc2nc(Nc3nc(-c4ccccn4)cs3)sc2c1`, the growth inhibition is 100% (active) in assay [1] and 102% (active) in assay [4]. Moreover, the inhibition in assay [2] is 42%; in assay [3], 3%. In addition, the result in assay [5], in assay [6], in assay [7] and in assay [8] was inactive.

For `COc1cc2nc(SCC(C)C)n(CCCn3ccnc3)c(=N)c2cc1OC`, the growth inhibition was 78% (active) in assay [1] and 99% (active) in assay [4]. For the same compound, the results for the inhibition in assay [2] and in assay [3] were 15% and -2%, respectively. The result in assay [5], in assay [6], in assay [7] and in assay [8] was inactive.

Consider `Nc1c(Cl)cc(C(O)CNCCCCCOCCCc2ccc3ncccc3c2)cc1Cl` (stereo not given), for which the growth inhibition in assay [1] was 77% (active); in assay [4], 96% (active). The inhibition in assay [2] was 24%; in assay [3] it was -8%. Besides, the result in assay [5], in assay [6], in assay [7] and in assay [8] was inactive.

Take `O=C(NC1CC1)c1ccc(N2CCC(Cc3ccccc3)CC2)c([N+](=O)[O-])c1`: the growth inhibition was 83% (active) in assay [1] and 96% (active) in assay [4]. Also, the inhibition is 12% in assay [2] and -1% in assay [3]. Moreover, the outcome in assay [5], in assay [6], in assay [7] and in assay [8] was inactive.
